Inconclusive results are not listed. The source made the active and inactive calls. The calls were made as follows, unless noted: active = hit-call score of the fitted dose curve at least 0.9, where 1 is the maximum; inconclusive = response in the unintended direction; inactive = score below 0.9.
How the values were obtained:
[1] = ATG_TCF_b_cat_CIS: Attagene CIS-FACTORIAL HepG2 Assay for human T-Cell-Factor with beta-catenin (TCF/b-cat) (AID 2282965; active = hit-call score of the fitted dose curve at least 0.9, where 1 is the maximum; inactive = score below 0.9); settings: HepG2 TCF/beta-catenin cis-reporter transcription, actives raise or lower the signal
Summary of the method: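 Endogenous transcription factor activity is captured through cis-promoter reporter constructs transiently introduced into human HepG2 liver cells. Induced reporter mRNA is measured after 24 h and fitted bidirectionally relative to DMSO.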

[2] = ATG_TAL_CIS: Attagene CIS-FACTORIAL HepG2 Assay for human TAL Basal Promoter (AID 2282966; active = hit-call score of the fitted dose curve at least 0.9, where 1 is the maximum; inactive = score below 0.9;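 also: background control endpoint measuring basal TAL promoter reporter mRNA not a specific factor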); settings: HepG2 Attagene cis-factorial TAL promoter reporter; actives raise or lower the signal
Summary of the method: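 Basal-promoter background-control endpoint from a multiplexed HepG2 reporter panel. Cells were exposed 24 h, then reporter mRNA was read by RT-PCR/CE fluorescence and fitted in both directions relative to DMSO.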

[3] = ATG_TGFb_CIS: Attagene CIS-FACTORIAL HepG2 Assay for human Transforming Growth Factor (TGF) (AID 2282967; active = hit-call score of the fitted dose curve at least 0.9, where 1 is the maximum; inactive = score below 0.9); settings: HepG2 Attagene CIS TGFb reporter, mRNA transcription; actives raise or lower the signal
Summary of the method: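 Transient MRTU transfection of HepG2 (FuGene 6). Dose 24 h. TriZol RNA, oligo(dT) RT, PCR, 6-FAM primer extension, HpaI cut, CE. Bidirectional fit, DMSO = baseline.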

[4] = target: Nuclear receptor subfamily 1 group I member 3 (Homo sapiens) (UniProt Q14994); assay: ATG_CAR_TRANS: Attagene TRANS-FACTORIAL HepG2 Assay for human Constitutive Androstane Receptor (CAR) (AID 2282969); settings: HepG2 Attagene TRANS-FACTORIAL CAR reporter;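 also: activators raise reporter mRNA above DMSO so AC50 marks induction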
Chain of Nuclear receptor subfamily 1 group I member 3 (Homo sapiens) (Q14994 whole entry, looked up, the tested form may be a part): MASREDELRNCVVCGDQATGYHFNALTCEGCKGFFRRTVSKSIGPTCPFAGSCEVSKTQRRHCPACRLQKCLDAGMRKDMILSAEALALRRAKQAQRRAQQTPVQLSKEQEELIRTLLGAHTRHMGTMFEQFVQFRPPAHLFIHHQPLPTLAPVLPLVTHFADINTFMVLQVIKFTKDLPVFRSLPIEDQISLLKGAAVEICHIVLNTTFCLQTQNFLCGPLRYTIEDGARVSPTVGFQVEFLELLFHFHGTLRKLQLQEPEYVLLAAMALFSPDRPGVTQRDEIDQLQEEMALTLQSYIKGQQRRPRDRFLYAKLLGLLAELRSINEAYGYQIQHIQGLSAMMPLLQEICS
Summary of the method: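 Signal is reporter mRNA induction relative to DMSO, measured 24 h after dosing by RT-PCR with fluorescent primer extension and capillary electrophoresis. Human HepG2 liver cells carried transiently transfected chimeric NR-Gal4/GAL4-UAS reporter constructs.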

[5] = target: Estrogen receptor (Homo sapiens) (UniProt P03372); assay: ATG_ERa_TRANS: Attagene TRANS-FACTORIAL HepG2 Assay for human Estrogen Receptor alpha (ERa) (AID 2282970); settings: HepG2 Attagene TRANS ERa GAL4 reporter, mRNA
Chain of Estrogen receptor (Homo sapiens) (P03372 whole entry, looked up, the tested form may be a part): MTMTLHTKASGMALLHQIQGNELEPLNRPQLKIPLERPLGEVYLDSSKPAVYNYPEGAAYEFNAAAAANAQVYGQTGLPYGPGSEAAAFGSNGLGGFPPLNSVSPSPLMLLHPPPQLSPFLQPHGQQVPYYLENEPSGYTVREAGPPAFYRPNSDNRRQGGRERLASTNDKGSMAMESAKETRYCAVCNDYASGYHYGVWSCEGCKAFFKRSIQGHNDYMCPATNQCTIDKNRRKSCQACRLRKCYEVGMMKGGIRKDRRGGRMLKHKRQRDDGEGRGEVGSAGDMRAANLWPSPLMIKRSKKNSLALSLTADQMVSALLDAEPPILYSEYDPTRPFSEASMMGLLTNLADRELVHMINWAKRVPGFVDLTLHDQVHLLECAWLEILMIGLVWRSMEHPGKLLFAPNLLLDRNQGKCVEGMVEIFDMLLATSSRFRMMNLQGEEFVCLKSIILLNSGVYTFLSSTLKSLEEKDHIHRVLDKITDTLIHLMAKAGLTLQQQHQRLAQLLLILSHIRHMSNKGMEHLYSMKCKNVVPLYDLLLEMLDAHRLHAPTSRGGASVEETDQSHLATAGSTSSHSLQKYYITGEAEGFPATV
Summary of the method: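 Gal4-fusion ERa transactivation, measured as reporter transcript level in transiently transfected HepG2 cells. Exposure 24 h; RT-PCR plus capillary electrophoresis with fluorescence detection.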

[6] = target: X-box-binding protein 1 (Homo sapiens) (UniProt P17861); assay: ATG_Xbp1_CIS: Attagene CIS-FACTORIAL HepG2 Assay for human X-box Binding Protein 1 (XBP1) (AID 2282972; active = hit-call score of the fitted dose curve at least 0.9, where 1 is the maximum; inactive = score below 0.9); settings: HepG2 XBP1 cis-element reporter, Attagene multiplex; actives raise or lower the signal
Chain of X-box-binding protein 1 (Homo sapiens) (P17861 whole entry, looked up): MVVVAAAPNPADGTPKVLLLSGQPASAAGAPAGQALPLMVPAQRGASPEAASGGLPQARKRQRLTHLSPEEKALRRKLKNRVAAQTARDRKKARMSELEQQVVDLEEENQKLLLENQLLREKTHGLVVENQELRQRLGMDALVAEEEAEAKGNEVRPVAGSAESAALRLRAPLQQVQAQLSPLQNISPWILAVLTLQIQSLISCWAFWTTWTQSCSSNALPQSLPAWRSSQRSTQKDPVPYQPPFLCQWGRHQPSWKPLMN
Summary of the method: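 Changes in reporter transcript abundance, read by RT-PCR and capillary electrophoresis, reflect endogenous transcription factor activity. Transfected HepG2 cells received compound for 24 hours; DMSO defined baseline for bidirectional analysis.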

[7] = target: Glucocorticoid receptor (Homo sapiens) (UniProt P04150); assay: ATG_GR_TRANS: Attagene TRANS-FACTORIAL HepG2 Assay for human Glucocorticoid Receptor (GR) (AID 2282978); settings: HepG2 Attagene TRANS GR reporter, mRNA transcription;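 also: activators score as hits since higher reporter transcript over DMSO is fitted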
Summary of the method: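 HepG2 transient transfection, multiple reporter units, GAL4-UAS under NR-GAL4 chimera control. 24 h treatment. Reporter mRNA by RT-PCR/CE fluorescence, DMSO as negative control.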

[8] = target: Oxysterols receptor LXR-alpha (Homo sapiens) (UniProt Q13133); assay: ATG_LXRa_TRANS: Attagene TRANS-FACTORIAL HepG2 Assay for human Liver X Receptor alpha (LXRa) (AID 2282980); settings: HepG2 Attagene TRANS reporter, LXRa transactivation
Summary of the method: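 HepG2 cells transiently transfected with GAL4-UAS reporter units for chimeric NR-Gal4 proteins, exposed to chemicals for 24 h. Reporter mRNA quantified by RT-PCR and capillary electrophoresis; gain of signal fitted relative to DMSO.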

[9] = target: Oxysterols receptor LXR-beta (Homo sapiens) (UniProt P55055); assay: ATG_LXRb_TRANS: Attagene TRANS-FACTORIAL HepG2 Assay for human Liver X Receptor beta (LXRb) (AID 2282981); settings: HepG2 Attagene TRANS GAL4-LXRb reporter, mRNA
Chain of Oxysterols receptor LXR-beta (Homo sapiens) (P55055 whole entry, looked up, the tested form may be a part): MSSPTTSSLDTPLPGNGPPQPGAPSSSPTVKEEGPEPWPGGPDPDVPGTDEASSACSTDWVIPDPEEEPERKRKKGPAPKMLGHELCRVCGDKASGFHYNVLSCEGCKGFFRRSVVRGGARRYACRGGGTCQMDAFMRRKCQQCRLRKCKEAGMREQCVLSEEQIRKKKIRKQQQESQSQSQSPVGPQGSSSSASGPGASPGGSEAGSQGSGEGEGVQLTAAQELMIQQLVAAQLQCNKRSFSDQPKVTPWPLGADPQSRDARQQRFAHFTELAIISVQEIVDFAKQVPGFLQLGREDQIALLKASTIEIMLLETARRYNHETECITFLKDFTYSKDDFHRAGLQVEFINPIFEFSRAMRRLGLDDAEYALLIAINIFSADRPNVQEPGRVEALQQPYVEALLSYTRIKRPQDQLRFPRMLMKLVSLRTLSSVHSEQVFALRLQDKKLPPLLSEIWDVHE
Summary of the method: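 After 24 h chemical treatment of transfected HepG2 cells carrying exogenous NR-Gal4 chimeras, reporter mRNA was quantified by fluorescent RT-PCR and capillary electrophoresis; activity taken as increase over DMSO controls.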

[10] = ATG_M_06_TRANS: Attagene TRANS-FACTORIAL HepG2 Assay for M06 Transcription Factor (Internal Marker) (AID 2282983); settings: HepG2 Attagene TRANS M06 internal marker reporter
Summary of the method: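 mRNA levels of a reporter transcript, quantified as FAM fluorescence on capillary electrophoresis, served as readout. HepG2 cells expressing exogenous GAL4-chimera reporter constructs were exposed for 24 h. Gain of signal over DMSO was evaluated.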

[11] = ATG_M_19_TRANS: Attagene TRANS-FACTORIAL HepG2 Assay for M19 Transcription Factor (Internal Marker) (AID 2282974); settings: HepG2 Attagene TRANS-FACTORIAL M19 internal marker reporter
Summary of the method: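 Gain-of-signal in reporter mRNA, relative to DMSO, was scored from capillary electrophoresis fluorescence. HepG2 cells carried transiently transfected multiple reporter transcription units and were incubated with test chemicals for 24 h.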

[12] = target: Estrogen-related receptor gamma (Homo sapiens) (UniProt P62508); assay: ATG_ERRg_TRANS: Attagene TRANS-FACTORIAL HepG2 Assay for human Estrogen-Related Receptor gamma (ERRg) (AID 2282977); settings: HepG2 Attagene TRANS reporter, ERRg transactivation;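 also: hits increase reporter signal over DMSO so potencies reflect activators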
Chain of Estrogen-related receptor gamma (Homo sapiens) (P62508 whole entry, looked up, the tested form may be a part): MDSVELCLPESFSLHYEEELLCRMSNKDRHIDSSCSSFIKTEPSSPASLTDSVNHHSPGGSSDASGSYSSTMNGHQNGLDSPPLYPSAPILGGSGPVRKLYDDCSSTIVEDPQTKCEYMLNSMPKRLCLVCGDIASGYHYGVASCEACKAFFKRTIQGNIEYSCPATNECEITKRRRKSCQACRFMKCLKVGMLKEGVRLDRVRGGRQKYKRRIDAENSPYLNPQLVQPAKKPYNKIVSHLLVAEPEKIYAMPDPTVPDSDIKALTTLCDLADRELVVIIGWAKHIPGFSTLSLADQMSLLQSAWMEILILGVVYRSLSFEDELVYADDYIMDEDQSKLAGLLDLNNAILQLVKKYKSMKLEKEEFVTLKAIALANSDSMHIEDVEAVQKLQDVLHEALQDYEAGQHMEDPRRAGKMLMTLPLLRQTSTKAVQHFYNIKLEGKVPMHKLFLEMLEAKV
Summary of the method: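 Exogenous NR-Gal4 chimera activity measured as reporter transcript induction after 24 h in transiently transfected HepG2 cells. RNA reverse-transcribed, PCR-amplified, 6-FAM-labelled and resolved by capillary electrophoresis; increase over DMSO baseline.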

[13] = target: Bile acid receptor (Homo sapiens) (UniProt Q96RI1); assay: ATG_FXR_TRANS: Attagene TRANS-FACTORIAL HepG2 Assay for Farnesoid X Receptor (FXR) (AID 2282979); settings: HepG2 Attagene TRANS FXR-GAL4 reporter transcription;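 also: hits raise reporter mRNA above DMSO so AC50 marks FXR activation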
Chain of Bile acid receptor (Homo sapiens) (Q96RI1 whole entry, looked up, the tested form may be a part): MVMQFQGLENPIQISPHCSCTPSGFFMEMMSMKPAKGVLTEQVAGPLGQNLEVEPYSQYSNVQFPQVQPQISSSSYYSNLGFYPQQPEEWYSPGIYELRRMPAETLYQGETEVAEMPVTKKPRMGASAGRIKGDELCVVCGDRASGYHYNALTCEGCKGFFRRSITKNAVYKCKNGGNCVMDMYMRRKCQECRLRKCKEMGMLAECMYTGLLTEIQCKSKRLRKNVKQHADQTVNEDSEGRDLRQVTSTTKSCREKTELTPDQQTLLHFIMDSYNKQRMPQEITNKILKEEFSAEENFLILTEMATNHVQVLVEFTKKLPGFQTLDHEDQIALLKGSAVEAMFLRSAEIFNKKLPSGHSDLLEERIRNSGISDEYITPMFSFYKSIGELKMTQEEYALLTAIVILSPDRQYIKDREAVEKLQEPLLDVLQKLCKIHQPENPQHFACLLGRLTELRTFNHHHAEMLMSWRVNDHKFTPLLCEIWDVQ
Summary of the method: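 HepG2 cells were transiently transfected with GAL4-UAS reporters driven by chimeric NR-Gal4 proteins and dosed for 24 h. Reporter mRNA was quantified by RT-PCR, fluorescent labelling, HpaI digestion and capillary electrophoresis, with gain of signal scored versus DMSO.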

[14] = target: Hepatocyte nuclear factor 4-alpha (Homo sapiens) (UniProt P41235); assay: ATG_HNF4a_TRANS: Attagene TRANS-FACTORIAL HepG2 Assay for human Hepatocyte Nuclear Factor 4 alpha (HNF4a) (AID 2282982); settings: HepG2 HNF4a transactivation reporter, mRNA readout
Chain of Hepatocyte nuclear factor 4-alpha (Homo sapiens) (P41235 whole entry, looked up, the tested form may be a part): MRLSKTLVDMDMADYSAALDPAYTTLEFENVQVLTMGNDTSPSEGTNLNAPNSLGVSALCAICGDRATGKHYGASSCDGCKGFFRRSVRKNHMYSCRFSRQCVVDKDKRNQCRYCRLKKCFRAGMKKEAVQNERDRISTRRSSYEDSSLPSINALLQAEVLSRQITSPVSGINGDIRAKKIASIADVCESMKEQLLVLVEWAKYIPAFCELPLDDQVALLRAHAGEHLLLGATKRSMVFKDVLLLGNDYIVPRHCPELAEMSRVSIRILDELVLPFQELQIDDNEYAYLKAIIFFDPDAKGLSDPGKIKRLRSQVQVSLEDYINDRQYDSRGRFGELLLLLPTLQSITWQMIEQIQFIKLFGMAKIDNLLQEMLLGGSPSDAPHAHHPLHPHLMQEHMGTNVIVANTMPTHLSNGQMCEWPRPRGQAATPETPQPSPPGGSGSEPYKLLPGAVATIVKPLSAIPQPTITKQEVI
Summary of the method: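 Activity of an exogenous HNF4a–Gal4 fusion scored as induced GAL4-UAS reporter transcripts after 24 h chemical exposure of transfected human HepG2 cells. Read-out via RT-PCR with 6-FAM labelling and capillary electrophoresis; rise over DMSO baseline.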

[15] = target: Nuclear receptor subfamily 4 group A member 2 (Homo sapiens) (UniProt P43354); assay: ATG_NURR1_TRANS: Attagene TRANS-FACTORIAL HepG2 Assay for human Nuclear Receptor Related Protein 1 (NURR1) (AID 2282985); settings: HepG2 Attagene TRANS reporter, mRNA readout
Chain of Nuclear receptor subfamily 4 group A member 2 (Homo sapiens) (P43354 whole entry, looked up, the tested form may be a part): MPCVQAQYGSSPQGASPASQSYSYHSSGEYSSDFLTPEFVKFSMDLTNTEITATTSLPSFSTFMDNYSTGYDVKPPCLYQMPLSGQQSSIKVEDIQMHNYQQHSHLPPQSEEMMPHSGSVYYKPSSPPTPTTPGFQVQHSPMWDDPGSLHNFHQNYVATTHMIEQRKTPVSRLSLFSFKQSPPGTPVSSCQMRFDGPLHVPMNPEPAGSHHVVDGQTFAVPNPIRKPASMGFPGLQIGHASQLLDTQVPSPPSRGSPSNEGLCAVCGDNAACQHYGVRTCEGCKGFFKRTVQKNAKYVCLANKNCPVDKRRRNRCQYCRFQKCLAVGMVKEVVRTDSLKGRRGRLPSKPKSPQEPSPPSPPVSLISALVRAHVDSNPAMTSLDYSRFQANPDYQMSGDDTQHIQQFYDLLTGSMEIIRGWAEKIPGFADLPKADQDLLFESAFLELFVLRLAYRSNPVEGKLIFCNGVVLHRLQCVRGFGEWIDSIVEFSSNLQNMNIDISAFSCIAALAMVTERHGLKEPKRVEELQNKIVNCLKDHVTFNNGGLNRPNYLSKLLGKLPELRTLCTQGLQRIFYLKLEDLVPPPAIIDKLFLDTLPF
Summary of the method: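 Reporter transcript induction, measured by RT-PCR with fluorescent labelling, HpaI digestion and capillary electrophoresis, after 24 hr dosing of human HepG2 cells transiently expressing an exogenous NR-Gal4 fusion with GAL4-UAS-driven reporters; DMSO as baseline.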

[16] = target: Transcriptional activator Myb (Homo sapiens) (UniProt P10242); assay: ATG_Myb_CIS: Attagene CIS-FACTORIAL HepG2 Assay for human Myeloblastosis (Myb) Proto-Oncogene Transcription Factor (AID 2282986; active = hit-call score of the fitted dose curve at least 0.9, where 1 is the maximum; inactive = score below 0.9); settings: HepG2 Attagene CIS-FACTORIAL Myb reporter transcription; actives raise or lower the signal
Chain of Transcriptional activator Myb (Homo sapiens) (P10242 whole entry, looked up): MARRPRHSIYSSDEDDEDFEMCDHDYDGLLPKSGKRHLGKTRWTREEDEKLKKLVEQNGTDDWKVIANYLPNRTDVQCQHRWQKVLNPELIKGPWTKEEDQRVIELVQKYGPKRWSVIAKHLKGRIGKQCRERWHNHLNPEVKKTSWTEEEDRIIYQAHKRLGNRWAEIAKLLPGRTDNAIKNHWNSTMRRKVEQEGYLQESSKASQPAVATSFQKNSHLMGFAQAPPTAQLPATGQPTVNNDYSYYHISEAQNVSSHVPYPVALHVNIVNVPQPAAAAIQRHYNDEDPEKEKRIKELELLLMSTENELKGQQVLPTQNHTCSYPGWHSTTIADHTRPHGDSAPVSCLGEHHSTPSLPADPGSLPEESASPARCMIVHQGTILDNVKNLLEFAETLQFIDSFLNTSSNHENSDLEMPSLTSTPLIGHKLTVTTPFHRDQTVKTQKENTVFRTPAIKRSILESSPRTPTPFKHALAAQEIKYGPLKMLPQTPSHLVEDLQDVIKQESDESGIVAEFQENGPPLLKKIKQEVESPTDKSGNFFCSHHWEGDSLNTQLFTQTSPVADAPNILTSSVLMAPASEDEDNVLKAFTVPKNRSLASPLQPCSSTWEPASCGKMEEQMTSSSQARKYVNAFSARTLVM
Summary of the method: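 Multiplexed cis-reporter system in HepG2: transient transfection, 24 h treatment, mRNA readout by RT-PCR and capillary electrophoresis. Both increases and decreases are scored versus DMSO negative control.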

[17] = target: Steroid hormone receptor ERR1 (Homo sapiens) (UniProt P11474); assay: ATG_ERRa_TRANS: Attagene TRANS-FACTORIAL HepG2 Assay for human Estrogen-Related Receptor alpha (ERRa) (AID 2282971); settings: HepG2 Attagene TRANS reporter, ERRa transactivation
Chain of Steroid hormone receptor ERR1 (Homo sapiens) (P11474 whole entry, looked up, the tested form may be a part): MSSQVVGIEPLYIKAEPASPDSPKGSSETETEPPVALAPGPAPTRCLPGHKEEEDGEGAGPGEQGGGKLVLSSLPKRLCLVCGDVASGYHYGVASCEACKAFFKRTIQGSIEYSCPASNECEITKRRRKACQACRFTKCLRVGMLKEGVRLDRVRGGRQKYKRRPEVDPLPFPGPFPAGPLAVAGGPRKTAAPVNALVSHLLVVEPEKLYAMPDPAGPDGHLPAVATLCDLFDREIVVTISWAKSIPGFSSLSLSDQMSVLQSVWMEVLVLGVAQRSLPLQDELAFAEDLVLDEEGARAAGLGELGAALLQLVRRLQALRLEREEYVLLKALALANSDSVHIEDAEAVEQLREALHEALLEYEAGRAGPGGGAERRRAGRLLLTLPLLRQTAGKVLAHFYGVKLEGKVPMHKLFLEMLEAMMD
Summary of the method: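 HepG2 cells transiently transfected with GAL4-UAS reporter units and chimeric NR-Gal4 constructs; after 24 hour compound incubation, reporter mRNA quantified by RT-PCR, fluorescent labelling and capillary electrophoresis, gain of signal versus DMSO.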

[18] = ATG_GAL4_TRANS: Attagene TRANS-FACTORIAL HepG2 Assay for GAL4 (Internal Marker) (AID 2282976); settings: HepG2 Attagene TRANS GAL4 internal marker reporter
Summary of the method: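 Background-control readout: GAL4-UAS reporter transcript in transiently transfected HepG2 cells after 24 h compound exposure. Measured by RT-PCR, 6-FAM primer extension, HpaI digest and capillary electrophoresis; gain-of-signal fit versus DMSO.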

[19] = ATG_M_32_TRANS: Attagene TRANS-FACTORIAL HepG2 Assay for M32 Transcription Factor (Internal Marker) (AID 2282984); settings: HepG2 Attagene TRANS M32 internal marker reporter
Summary of the method: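 Internal background reporter in transfected HepG2: after 24 h chemical exposure, RNA reverse-transcribed, reporter cDNA amplified, fluorescently labelled and HpaI-cut, then sized by capillary electrophoresis. Gain of signal fitted against DMSO control.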

Measured: AC50

O=C1CCCCCCCCCCC1
active: [5] 21.2 µM
inactive: [1] | [2] | [3] | [4] | [6] | [7] | [8] | [9] | [10]

CN(C)c1ccc2nc3ccc(=[N+](C)C)cc-3sc2c1
inactive: [1] | [2] | [3] | [4] | [5] | [6] | [11] | [12] | [13] | [8] | [9] | [14] | [10] | [15] | [16]

Cc1ccc2c(c1)CCCN2
inactive: [1] | [2] | [3] | [4] | [5] | [6] | [8] | [14] | [10]

CCCCOCCOCCOC(C)=O
inactive: [1] | [2] | [3] | [5] | [17] | [6] | [11] | [18] | [7] | [9] | [16]

CO[Si](C)(C)OC
inactive: [1] | [2] | [3] | [4] | [5] | [11] | [18] | [12] | [7] | [14] | [10] | [19]
active: [16] 151 µM

CC(C)(c1ccccc1)c1ccc(Nc2ccc(C(C)(C)c3ccccc3)cc2)cc1
inactive: [1] | [2] | [3] | [4] | [5] | [6] | [11] | [12] | [7] | [8] | [9] | [10] | [15] | [16]

O=C(Oc1ccccc1)c1ccccc1O
inactive: [1] | [2] | [3] | [4] | [5] | [6] | [18] | [9] | [10] | [15] | [16]

N=C1C=CC(=C(c2ccc(N)cc2)c2ccc(N)cc2)C=C1
inactive: [2] | [3] | [5] | [11] | [18] | [12] | [10] | [19] | [15]
active: [1] 26.5 µM | [6] 25.3 µM | [14] 129 µM | [16] 24.9 µM

O=C(O)c1cc(O)c2ccccc2c1O
inactive: [1] | [5] | [17] | [6] | [12] | [7] | [8] | [9] | [14] | [10] | [19]
active: [2] 51.6 µM | [3] 33.4 µM | [15] 1.1 µM | [16] 57.4 µM

CC=C(C)C(C)=O
active: [15] 44.7 µM
inactive: [1] | [2] | [3] | [4] | [6] | [18] | [9] | [10] | [16]

CCCCCCCCCC[N+](C)(CCCCCCCCCC)CCC[Si](OC)(OC)OC
inactive: [1] | [2] | [3] | [4] | [11] | [9] | [14] | [15]
active: [6] 18 µM | [16] 15.9 µM

CC1=C(O)C(=O)C(C)O1 (stereo unspecified)
inactive: [1] | [2] | [3] | [4] | [5] | [6] | [18] | [13] | [9] | [10] | [16]

O=C(Cl)c1c(Cl)c(Cl)c(C(=O)Cl)c(Cl)c1Cl
inactive: [1] | [2] | [5] | [17] | [18] | [12] | [7] | [13] | [8] | [14] | [10] | [15] | [16]
active: [3] 0.74 µM

Clc1cc(Cl)c(Cl)c(Cl)c1Cl
inactive: [1] | [2] | [4] | [6] | [11] | [18] | [7] | [9] | [14] | [10] | [19] | [16]
active: [3] 100 µM | [5] 27 µM

CC=C(C)C=CC=C(C)C
inactive: [1] | [2] | [3] | [4] | [5] | [6] | [8] | [14] | [10] | [15] | [16]

CCCCCCCCCCCCc1ccc(O)cc1
inactive: [1] | [2] | [3] | [6] | [11] | [18] | [7] | [13] | [8] | [10] | [19] | [15] | [16]
active: [5] 0.0847 µM | [9] 15.1 µM

Source: PubChem BioAssay (EPA / NIEHS)
